# Activity calls are given as the source filed them.
# Columns and labels:
# [1] = E. coli DRC41 culture turbidity changes, primary screen, E. coli filamentation inducer project, strain DRC41, OD650, 48 h (AID 1152);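 note: E. coli MC1000 strain DRC41 lacking acrAB efflux pump and sulA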; conditions: E. coli DRC41 (acrAB sulA), higher = more signal, called active from +8 up or from −8 down
# [2] = small-molecule binders of probe aLefty1, primary screen, biochemical, small-molecule microarray, 635/667 nm fluorescence (AID 1153); conditions: higher = more signal;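 note: score merges spot fluorescence with signal-to-noise ratio from the scanned slide images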
# [3] = PSAC antagonists in infected red cells, primary screen, cell-based, P. falciparum Indochina, OD700, 1 h (AID 1154); conditions: P. falciparum Indochina infected RBC osmotic lysis, higher = more signal, called active from +8 up or from −8 down
# [4] = PSAC antagonists in infected red cells, primary screen, cell-based, P. falciparum Indochina, OD700, 2 h (AID 1155);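 note: lysis reports solute entry through the parasite surface anion channel PSAC; channel blockers reduce lysis of infected cells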; conditions: P. falciparum Indochina infected erythrocytes, osmotic lysis OD700; higher = more signal, called active from +8 up or from −8 down
# [5] = osmotic lysis modulators in infected erythrocytes, primary screen, PSAC antagonist project, cell-based, P. falciparum Indochina, OD700, 3 h (AID 1156); conditions: higher = more signal, called active from +8 up or from −8 down
# [6] = PSAC antagonists in infected red cells, primary screen, cell-based, P. falciparum Indochina, OD700, 18 h (AID 1157); conditions: P. falciparum Indochina infected erythrocytes, osmotic lysis OD700, 18 h; higher = more signal, called active from +8 up or from −8 down
# [7] = modulators of S6 phosphorylation in cells, primary screen, cell-based, A549, cytoblot, luminescence, serum-stimulated (AID 1158); conditions: A549 phospho-S6 cytoblot, 5 h, higher = more signal;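 note: serum-stimulated A549 lung adenocarcinoma cells; signal is phosphorylated S6 detected by cytoblot immunostaining with HRP secondary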
# [8] = molecular target: NADPH oxidase 2 (Homo sapiens) (UniProt P04839); experiment: NOX2-dependent H2O2 signal modulators, primary screen, NOX inhibitor project, cell-based, HEK293-NOX2, PMA-stimulated, Amplex Red fluorescence (AID 1159); conditions: 45 min, higher = more signal, called active from +8 up or from −8 down; note: test concentration not given here
# [9] = molecular target: NADPH oxidase 4 (Homo sapiens) (UniProt Q9NPH5); experiment: NOX4-dependent H2O2 signal modulators, primary screen, NOX inhibitor project, cell-based, HEK293-NOX4, tetracycline-induced, Amplex Red fluorescence (AID 1160); conditions: 45 min, higher = more signal, called active from +8 up or from −8 down
# [10] = molecular target: NADPH oxidase 5 (Homo sapiens) (UniProt Q96PH1); experiment: NOX5-dependent H2O2 signal modulators, primary screen, NOX inhibitor project, cell-based, HEK293-NOX5, Amplex Red fluorescence (AID 1161); conditions: HEK293-NOX5, ionomycin, 45 min, higher = more signal
# Chain of NADPH oxidase 5 (Homo sapiens) (Q96PH1 whole entry, looked up): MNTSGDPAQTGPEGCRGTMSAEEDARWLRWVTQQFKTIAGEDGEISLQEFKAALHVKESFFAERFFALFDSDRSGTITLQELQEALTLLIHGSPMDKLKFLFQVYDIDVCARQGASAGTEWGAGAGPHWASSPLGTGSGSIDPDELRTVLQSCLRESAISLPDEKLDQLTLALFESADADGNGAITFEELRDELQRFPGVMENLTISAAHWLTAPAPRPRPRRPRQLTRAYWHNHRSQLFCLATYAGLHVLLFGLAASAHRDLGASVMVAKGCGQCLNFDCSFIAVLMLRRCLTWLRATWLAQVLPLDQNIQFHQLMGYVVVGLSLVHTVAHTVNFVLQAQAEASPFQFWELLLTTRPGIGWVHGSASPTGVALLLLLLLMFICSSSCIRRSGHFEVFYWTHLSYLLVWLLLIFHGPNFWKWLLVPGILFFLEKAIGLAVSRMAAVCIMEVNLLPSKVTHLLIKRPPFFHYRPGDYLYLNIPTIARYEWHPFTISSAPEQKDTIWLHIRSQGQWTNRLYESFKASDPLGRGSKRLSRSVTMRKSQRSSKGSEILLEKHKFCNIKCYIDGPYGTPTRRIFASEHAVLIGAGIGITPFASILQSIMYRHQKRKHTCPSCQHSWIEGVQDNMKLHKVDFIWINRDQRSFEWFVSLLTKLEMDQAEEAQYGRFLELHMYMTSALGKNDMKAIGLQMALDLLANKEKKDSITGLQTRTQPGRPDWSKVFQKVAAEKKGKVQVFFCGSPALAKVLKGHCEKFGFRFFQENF
# Chain of NADPH oxidase 2 (Homo sapiens) (P04839 whole entry, looked up): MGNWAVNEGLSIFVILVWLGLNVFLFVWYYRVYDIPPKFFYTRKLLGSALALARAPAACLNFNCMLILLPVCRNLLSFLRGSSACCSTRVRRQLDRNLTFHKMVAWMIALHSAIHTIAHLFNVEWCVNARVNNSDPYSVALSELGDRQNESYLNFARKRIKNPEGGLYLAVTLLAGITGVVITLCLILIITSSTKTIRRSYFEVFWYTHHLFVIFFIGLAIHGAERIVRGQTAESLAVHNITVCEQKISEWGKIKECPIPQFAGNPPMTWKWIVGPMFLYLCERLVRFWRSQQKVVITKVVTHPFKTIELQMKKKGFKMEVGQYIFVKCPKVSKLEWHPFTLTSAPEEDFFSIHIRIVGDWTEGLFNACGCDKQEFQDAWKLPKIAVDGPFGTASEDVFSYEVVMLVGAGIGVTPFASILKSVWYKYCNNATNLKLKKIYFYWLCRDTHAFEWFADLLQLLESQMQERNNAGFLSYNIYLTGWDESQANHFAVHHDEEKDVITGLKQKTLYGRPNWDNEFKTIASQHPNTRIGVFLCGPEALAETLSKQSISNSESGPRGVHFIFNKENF
# Chain of NADPH oxidase 4 (Homo sapiens) (Q9NPH5 whole entry, looked up): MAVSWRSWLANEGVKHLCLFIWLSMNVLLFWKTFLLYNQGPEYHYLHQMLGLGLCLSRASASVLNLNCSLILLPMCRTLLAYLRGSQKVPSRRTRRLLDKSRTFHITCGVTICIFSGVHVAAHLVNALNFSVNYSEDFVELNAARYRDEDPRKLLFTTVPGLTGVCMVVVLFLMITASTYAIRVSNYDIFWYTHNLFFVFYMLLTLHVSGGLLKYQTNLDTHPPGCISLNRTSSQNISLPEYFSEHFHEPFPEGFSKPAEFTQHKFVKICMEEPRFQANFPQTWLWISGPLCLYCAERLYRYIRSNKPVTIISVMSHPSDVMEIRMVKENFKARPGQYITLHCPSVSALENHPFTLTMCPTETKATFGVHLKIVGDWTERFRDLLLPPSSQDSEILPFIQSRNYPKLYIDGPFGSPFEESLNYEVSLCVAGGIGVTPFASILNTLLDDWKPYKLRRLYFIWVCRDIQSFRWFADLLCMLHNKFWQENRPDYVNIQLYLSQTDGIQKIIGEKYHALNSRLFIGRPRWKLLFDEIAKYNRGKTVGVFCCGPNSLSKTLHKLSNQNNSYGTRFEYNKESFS
SMILES,z-score [1],composite z-score [2],z-score [3],z-score [4],z-score [5],z-score [6],z-score [7],z-score [8],z-score [9],z-score [10]
CCOC(=O)[C@H](Cc1ccccc1)NC(=O)CCC1CC(OC(=O)NCc2cccc3ccccc23)CC2(CCCC(COC(=O)NCc3ccccc3)O2)O1 (stereo not given in full),-1.32 (inactive),0.0935,4.71 (inactive),0.55 (inactive),-0.562 (inactive),-0.2 (inactive),3.91,-1.59 (inactive),-1.2 (inactive),-1.7
CCOC(=O)[C@H](CC(C)C)NC(=O)CCC1CC(OC(=O)NCc2cccc3ccccc23)CC2(CCCC(COC(=O)NCc3ccncc3)O2)O1 (stereo not given in full),0.432 (inactive),-0.142,7.59 (inactive),1.02 (inactive),-0.416 (inactive),0.42 (inactive),0.351,0.402 (inactive),0.142 (inactive),0.365
COC(=O)CC=C[C@@H](C)[C@@H](C=NO[C@@H](C)c1cn([C@H](CO)Cc2ccccc2)nn1)NS(=O)(=O)c1ccc(C)cc1,0.264 (inactive),0.196,0.507 (inactive),-1.66 (inactive),-0.598 (inactive),-1.93 (inactive),1.85,-0.575 (inactive),0.328 (inactive),0.17
C#CCCCON=C1[C@H]2CCn3c(=O)n(C)c(=O)n3[C@H]2[C@H](O)[C@@H]2O[C@H]12,0.117 (inactive),0.126,-0.611 (inactive),0.147 (inactive),-0.354 (inactive),0.0334 (inactive),-0.0228,-0.0249 (inactive),-0.124 (inactive),0.71
O=C1CCCC(C2=CCCCC2=O)C1 (stereo not given),-0.316 (inactive),-0.0224,0.599 (inactive),-0.349 (inactive),0.231 (inactive),-0.168 (inactive),0.142,-0.7 (inactive),-0.427 (inactive),-0.253
CCCNC(=O)OC[C@H]1O[C@H](CCON=Cc2ccc(C(=O)N3[C@H](c4ccc(C)cc4)[C@@H](C)CC[C@H]3C(=O)OC)cc2)C=C[C@@H]1Oc1ccc(OC)cc1,0.33 (inactive),-0.16,1.21 (inactive),0.674 (inactive),0.0952 (inactive),0.612 (inactive),-0.619,0.725 (inactive),0.611 (inactive),0.393
CO[C@H]1COC(=O)CC=C[C@@H](C)[C@H](OC)COC(=O)[C@@H]2CCCN2C(=O)CC=C[C@@H]1C,0.544 (inactive),0.114,-0.0903 (inactive),-0.289 (inactive),-0.32 (inactive),-0.0159 (inactive),1.14,0.833 (inactive),0.196 (inactive),0.0432
CCN1C(=O)[C@H]2[C@H]3[C@H](O)[C@H](O)CC(=NO[C@@H](C)c4cn([C@H](CO)Cc5ccccc5)nn4)[C@@H]3CC[C@H]2C1=O,0.115 (inactive),0.0618,0.202 (inactive),0.453 (inactive),0.357 (inactive),0.146 (inactive),-0.66,0.0799 (inactive),-2.08 (inactive),0.0391
CCC=CCCC(OC(=O)c1ccc(Br)cc1)C1=CCCCC1=O (stereo not given),-0.686 (inactive),-0.3,3.4 (inactive),0.626 (inactive),-0.0019 (inactive),-0.366 (inactive),0.86,-0.126 (inactive),-0.534 (inactive),-3.12
CCOC(=O)[C@H](Cc1ccccc1)NC(=O)CCC1CC(OC(=O)NCCc2ccc(F)cc2)CC2(CCCC(COC(=O)NCCc3ccccc3OC)O2)O1 (stereo not given in full),-1.1 (inactive),-0.0075,0.425 (inactive),0.136 (inactive),-0.106 (inactive),0.174 (inactive),0.392,-0.106 (inactive),0.151 (inactive),0.294
CO[C@@H]1COC(=O)CC=C[C@@H](C)[C@@H]2C=C[C@H](O)[C@@H](COC(=O)CC=C[C@H]1C)O2,0.988 (inactive),-0.0984,0.872 (inactive),-0.28 (inactive),0.178 (inactive),-0.213 (inactive),1.2,0.262 (inactive),1.18 (inactive),0.589
Cn1c(=O)n2n(c1=O)[C@H]1[C@H](O)[C@@H]3O[C@@H]3C(=NOCc3ccccc3)[C@H]1CC2,-0.022 (inactive),-0.0501,-0.347 (inactive),0.0184 (inactive),-0.432 (inactive),0.206 (inactive),-0.807,0.265 (inactive),0.456 (inactive),0.632
COc1cccc([C@H]2Oc3ccc(OC)cc3C(=NO[C@@H](C)c3cn([C@H](CO)Cc4ccccc4)nn3)[C@@H]2O)c1,-2.4 (inactive),-0.147,2.52 (inactive),0.41 (inactive),1.19 (inactive),0.611 (inactive),-0.15,-0.0734 (inactive),-0.424 (inactive),-0.327
CCOC(=O)CCN1C(=O)[C@H]2[C@H]3[C@H](O)[C@H](O)CC(=NOCC(C)C)[C@H]3CC[C@H]2C1=O,0.867 (inactive),-0.0519,0.0425 (inactive),-0.153 (inactive),0.298 (inactive),0.304 (inactive),-0.0487,-0.864 (inactive),0.148 (inactive),0.444
C=CC[C@@H]1C=C[C@H](ON=C2[C@H]3CCn4c(=O)n(-c5ccccc5)c(=O)n4[C@H]3[C@H](O)[C@@H]3O[C@H]23)[C@@H](CO)O1,-0.263 (inactive),-0.28,1.56 (inactive),1.07 (inactive),0.204 (inactive),0.588 (inactive),-1.02,-0.276 (inactive),0.964 (inactive),0.394
CC(C)=NO[C@H](C)c1cn([C@H](CO)Cc2ccccc2)nn1,-2.06 (inactive),-0.142,0.29 (inactive),0.0191 (inactive),-0.188 (inactive),0.269 (inactive),0.225,0.849 (inactive),-0.311 (inactive),-0.281
CCOC(=O)[C@H](CC(C)C)NC(=O)CCC1CC(OC(=O)NCc2cccc3ccccc23)CC2(CCCC(COC(=O)NCCOc3ccccc3)O2)O1 (stereo not given in full),0.288 (inactive),-0.372,-1.67 (inactive),-0.658 (inactive),-2.05 (inactive),-0.391 (inactive),-0.305,0.711 (inactive),0.635 (inactive),0.534
CCCNC(=O)OC[C@H]1O[C@H](c2ccccc2)C=C[C@@H]1Oc1ccc(OC)cc1,0.604 (inactive),-0.092,0.906 (inactive),0.141 (inactive),-0.353 (inactive),0.0261 (inactive),0.136,1.35 (inactive),-0.438 (inactive),-1.9
CCC(=O)[C@@]1(O)C(=O)N2C(=C3C(=O)OCC[C@@H]31)N(Cc1ccccc1)C(C)=C(C(=O)OC)[C@H]2c1ccccc1,-0.426 (inactive),-0.103,0.246 (inactive),0.633 (inactive),-0.242 (inactive),0.465 (inactive),-0.131,0.0553 (inactive),-0.147 (inactive),0.245
CCN1C(=O)[C@H]2[C@H]3[C@H](O)[C@H](O)CC(=NNC(=O)OCc4ccc(OC)cc4)[C@@H]3CC[C@H]2C1=O,-0.382 (inactive),0.238,1.09 (inactive),0.195 (inactive),-0.703 (inactive),0.181 (inactive),0.117,-0.13 (inactive),0.659 (inactive),-0.0409
CC[C@@H](c1ccccc1)n1c(=O)n2n(c1=O)[C@H]1[C@H](O)[C@@H]3O[C@@H]3C(=NOC[C@@H](O)COCc3ccco3)[C@H]1CC2,-0.389 (inactive),-0.89,1.34 (inactive),-0.339 (inactive),-0.18 (inactive),-0.381 (inactive),0.225,-0.892 (inactive),0.796 (inactive),1.36
O=C1C[C@@H](O)[C@@H](O)[C@@H]2[C@@H]3C(=O)N(C[C@@H]4CCCO4)C(=O)[C@@H]3CC[C@H]12,0.555 (inactive),-0.0969,0.651 (inactive),0.461 (inactive),-0.406 (inactive),0.376 (inactive),-0.0289,-0.453 (inactive),-0.111 (inactive),-0.0473
O=C1[C@H]2[C@H]3[C@H](O)[C@H](O)CC(=NOC[C@@H](O)COCc4ccco4)[C@@H]3CC[C@H]2C(=O)N1C[C@@H]1CCCO1,0.916 (inactive),-0.0061,2.05 (inactive),0.544 (inactive),-0.0602 (inactive),0.329 (inactive),-0.605,0.222 (inactive),0.374 (inactive),0.382
CO[C@H]1COC(=O)CC=C[C@H](C)[C@@H](OC)COC(=O)[C@H](C)COC(=O)CC=C[C@@H]1C,0.79 (inactive),-0.146,-0.0428 (inactive),0.202 (inactive),0.523 (inactive),0.13 (inactive),0.333,-0.165 (inactive),0.297 (inactive),-0.12
CCOC(=O)[C@H](CC(C)C)NC(=O)CCC1CC(OC(=O)NCCc2ccc(F)cc2)CC2(CCCC(COC(=O)NCCc3ccccc3OC)O2)O1 (stereo not given in full),-0.501 (inactive),-0.0603,-1.58 (inactive),-0.344 (inactive),-0.17 (inactive),-0.142 (inactive),-0.0491,0.00967 (inactive),0.15 (inactive),-0.0222
